High-throughput results: PubChem BioAssay, National Center for Advancing Translational Sciences (NCATS)
FMDV FLuc – shows antiviral activity against foot and mouth disease virus | FMDV antiviral cell assay, firefly luciferase signal | Potency, µM (doses to about 57.5 µM), without a hit: at the top dose activity change, negative = inhibition, usual class: inhibitors | 120,000 tested, 0.23% active; also: nearly all actives have a fitted effect of over 60% in size
FMDV RLuc – shows antiviral activity in FMDV Renilla assay. Potency, µM (top dose mostly 57.5 µM), inactives show at the top dose activity change, negative = inhibition, hits mostly inhibitors. 120,000 tested, 0.32% active. FMDV replicon cells, Renilla luciferase signal; also: nearly all actives have a fitted effect of over 55% in size
Starred values were filed as active, the others as inactive; ? = inconclusive; [ ] = another dose, or the depositor's remark. Sampled rows, rich in hits. Any-hit rate of the full collection: about 0.51%. Calls follow the shape of the full dose curve. % is scaled to controls: 0 for no effect and ±100 for the full control effect; potency is read from the fitted curve at half-maximal effect.

SMILES	FMDV FLuc	FMDV RLuc
CCOc1ccc(NC(=O)C(C)Oc2cc(C)cc(C)c2)c2cccnc12 (stereo not given)	-7.7%	-14.0%
COc1ccc(CNCCc2ccc(Cl)cc2)cc1	7.4%	-27.5%
COc1ccc(C(=O)NCCc2csc(-c3ccc(Cl)cc3)n2)cc1	-16.3%	-21.8%
CC(=O)c1cccc(NC(=O)C(Sc2nnc(-c3ccoc3C)o2)c2ccccc2)c1 (stereo not given)	56.5%	-0.1%
CC1=CCCC(C)(C)C1/C=C/C(C)=N\Nc1cc(C(F)(F)F)ccc1Cl (stereo not given)	-4.1%	-15.2%[1.06 µM]
CC(C)COc1ccccc1C1CC(=O)Nc2cc3c(cc21)OCO3 (stereo not given)	?	12.6µM*
O=[N+]([O-])c1ccc(/C=C/c2ccccc2)cc1	31.3%	8.0%
Nc1nccnc1C(=O)Nc1ccncc1	25.1%	15.2%
O=C(Nc1nc(-c2cc3ccccc3oc2=O)cs1)c1ccc(Cl)cc1	-5.9%	-12.0%
Cc1ccc(C)c(Nc2cc(C(=O)NCCCN(C)C3CCCCC3)c3ccccc3n2)c1	-14.0%	31.6µM*
COc1ccc(NC(=O)Cn2c(=O)oc3cc(S(=O)(=O)N4CCC(C)CC4)ccc32)c(OC)c1	?	10µM*
COc1ccc2cc(/C=C(/C#N)c3nc4ccccc4[nH]3)ccc2c1	225.2%	10µM*
CCn1c2ccccc2c2cc(CNCC3CCNCC3)ccc21	?	28.2µM*
O=C(OCC(=O)c1c[nH]c2ccccc12)c1ccccc1C(=O)c1ccc(Cl)c([N+](=O)[O-])c1	25.3%	18.5%
CCC(C)NC(=O)N(C)C1CCN(c2ccc(Cl)cc2)CC1 (stereo not given)	?	12.6µM*
COc1cc(CNCC2CCNCC2)ccc1OCc1ccccc1Cl	?	35.5µM*
CCOC(=O)c1[nH]c(C)c(C(=O)NCc2ccc(F)cc2)c1C	-16.7%	-5.2%
O=C(C1CCC(CNS(=O)(=O)c2cccs2)CC1)N1CCN(c2ccc(Cl)cc2)CC1 (stereo not given)	?	4.47µM*
COCC(=O)N1CCN(c2oc(-c3ccc(C)cc3)nc2S(=O)(=O)c2ccc(F)cc2)CC1	-7.2%	4.9%
Brc1ccc(CN2CCc3nc(N4CCN(c5ncccn5)CC4)ncc3C2)cc1	-25.2%	?
Cc1ccc(-c2nc(CSc3n[nH]c(N)n3)no2)cc1	151.4%	-0.4%
CCCCS(=O)(=O)c1oc(-c2cccs2)nc1S(=O)(=O)c1ccc(F)cc1	28.2µM*	-4.8%
CC(C)C(NC(=O)COc1cc(Cl)ccc1Cl)c1nc2ccccc2[nH]1 (stereo not given)	6.1%	-8.2%
O=C(CSc1ncc(-c2ccccc2)o1)Nc1ccc(F)c(F)c1	80.8%	31.0%
Cc1ccccc1CNC(=O)CN1C(=O)CCCc2ccccc21	113.9%	31.6µM*
SMILES	FMDV FLuc	FMDV RLuc
CCC1CN(C(=O)N2CCC(C(=O)N3CCN(c4cccc(C)c4C)CC3)CC2)c2ccccc2O1 (stereo not given)	?	28.2µM*
CCC(C)NC(=O)c1ccc(N(C)C2CCCCC2)cc1 (stereo not given)	205.0%	-3.0%[1.06 µM]
COc1ccc(C(=O)Nc2nc(-c3nnn(-c4ccccc4Br)c3C)ns2)cc1	14.1µM*	14.1µM*
Nc1nc2c(s1)C(c1ccccc1Cl)CC(=O)N2 (stereo not given)	8.5%	-5.5%
COCCOC(=O)/C(C#N)=C/c1ccc(O)c(I)c1	20.3%	-25.9%
CNS(=O)(=O)c1ccc(CCC(=O)Nc2nc(C)c(C)s2)cc1	87.0%	191.4%
Cc1ccc(N/N=C/c2cccc(C(F)(F)F)c2)cc1Cl	2.6%	8.8%
Cc1ccc(Nc2nc(CN3CCN(S(=O)(=O)c4cc(C)ccc4C)CC3)cs2)cc1	?	8.91µM*
CCc1ccc(OCC(=O)N(CC#N)C2CC2)cc1	38.7%	18.7%
O=C(Cc1c[nH]c2ccccc12)OCc1ccc(Cl)cc1Cl	80.5%	-1.4%
CCCCCCNc1nc2c(c(=O)n(C)c(=O)n2C)n1Cc1cccc(C)c1	-0.2%	-6.7%
CCn1c(SCC(=O)Nc2ccc(C(=O)O)cc2)nnc1-c1ccccc1Cl	-6.5%	-7.4%
CCCC(=O)N1CCC(C(=O)Nc2cc(C)ccn2)CC1	50.2%	2.7%
CCCSc1nn(CCN(C)C)c2nc3sc4c(c3c(=O)n12)CCCC4	-11.7%	-18.0%
COCc1nnc(NC(=O)Cn2ccc3cc(OC)ccc32)s1	0.0%	28.6%
Cc1ccc(-n2ncc3c2NC(=O)CC32C(=O)Nc3ccccc32)c(C)c1 (stereo not given)	-1.7%	-2.6%
CCCCCS(=O)(=O)c1oc(-c2cccs2)nc1S(=O)(=O)c1ccc(C)cc1	-10.2%	-12.4%
N#CC1=C(SCc2ccc(Cl)cc2)NC(=O)C(C#N)C12CCCC2 (stereo not given)	?	10µM*
Cc1cc(C)cc(C(=O)NCCc2csc(-c3ccc(C(F)(F)F)cc3)n2)c1	-14.7%	1.8%
Cc1nc2ccc(NC(=O)c3cc4c(s3)CCC4)cc2s1	0.0%	3.5%
COc1cc(C2C(C#N)=C(N)Oc3n[nH]c(C)c32)cc(Br)c1OCc1ccccc1 (stereo not given)	21.9%	22.8%
Cc1ccc(OCC(O)Cn2c(NCC(=O)O)nc3c2c(=O)n(C)c(=O)n3C)cc1 (stereo not given)	-6.1%	-15.7%
CC1OC(OC2CCC3(C=O)[C@H]4CCC5(C)C(C6=CC(=O)OC6)CCC5(O)[C@@H]4CCC3(O)C2)CC2OC(C)(C)OC12 (stereo not given in full)	1µM*	1.26µM*
CC1=C2C(=O)CC(C)CC2=Nc2ccccc2N1 (stereo not given)	11.0%	2.1%
Cc1csc2nc(-c3cccc(NC(=O)c4cccc(F)c4)c3)cn12	-4.3%	12.6µM*
SMILES	FMDV FLuc	FMDV RLuc
Cn1c(=O)c(=O)n(C)c2cc(N3CCCCC3)c(NS(=O)(=O)c3ccc(C(C)(C)C)cc3)cc21	-14.0%	-9.6%
Cc1ccc(S(=O)(=O)NC(C)C(=O)OCc2coc(-c3cccs3)n2)cc1 (stereo not given)	21.3%	-10.8%
Oc1c(Br)cc(Cl)cc1Cc1cc(Cl)cc(Br)c1O	?	3.55µM*
CCCC(=O)Nc1ccc(CNCc2ccc(Br)cc2)cc1	0.0%	20.7%
COc1ccc(CCNC(=O)c2cc(=O)c3ccccc3o2)cc1OC	-20.5%	-12.9%
CC12CC[C@H]3[C@@H](CCC4(O)CC(O[N+](=O)[O-])CCC34CO[N+](=O)[O-])C1(O)CCC2C1=CC(=O)OC1 (stereo not given in full)	?	10µM*
Cc1ccc2nc(C)c(C(=O)N3CCN(Cc4ccccc4C)CC3)cc2c1	15.8µM*	15.8µM*
O=C(CCc1cc(Cl)no1)N(CCS(=O)(=O)N1CCCCC1)Cc1cccnc1	-2.5%	2.6%
CCN(Cc1ccc(OC)cc1)Cc1cc(=O)oc2ccc(C)cc12	2.6%	6.4%
COc1cccc(C(=O)Nc2ccc3oc(-c4cccc(Cl)c4)nc3c2)c1	26.2%	-8.2%
O=C(Nc1nc(-c2ccc(Cl)cc2)cs1)c1ccc(CN2CCOCC2)cc1	14.1µM*	?
Cc1nnc(NC(=O)c2cc(=O)c3cc(C)c(C)cc3o2)s1	20.4%	8.2%
COc1ccccc1/C=C/C(=O)Oc1ccc(Cl)c(Cl)c1	0.0%	8.3%
CN1CCN(c2ccc(C#N)cc2)CC1	2.82µM*	13.0%[1.06 µM]
COc1ccc(CNC(=O)c2nc(S(=O)(=O)Cc3ccccc3)ncc2Cl)cc1	22.4µM*	1.8%
Cc1ccccc1C(=O)N1CCN(c2ccc(NC(=O)c3ccc4c(c3)OCCO4)cc2)CC1	?	15.8µM*
N#C/C(=C\c1cccc(OC(=O)c2ccccc2Cl)c1)C(=O)Nc1cccc(C(F)(F)F)c1	128.3%	1.1%
CCOCCCNc1ncnc2onc(C)c12	-5.7%	-5.3%
COc1ccc(CCNC(=O)C(C)n2nc(C)c3c(C)n(-c4ccccc4)nc3c2=O)cc1OC (stereo not given)	22.7%	8.9%
C=CCNCc1ccsc1	5.9%	-10.1%
Cc1onc(-c2ccccc2Cl)c1C(=O)Oc1ccccc1F	-19.4%	37.2%
COc1ccc(S(=O)(=O)c2c(C)c(C)n(C(C)C)c2NC(=O)C2CC2)cc1	1.8%	11.1%
